LASV entry inh = inhibitors of Lassa virus binding or cell entry; 1.2% of 300,000 active; Lassa virus pseudotype entry inhibition, cell reporter; Potency, µM (series often up to 37.9 µM), for the others: top-dose activity change, negative = inhibition, most hits filed as inhibitors; AID 540256; calls by dose curve; tested in HEK293 cells; also: potency is read from the fitted curve at half-maximal effect; nearly all actives have a fitted effect of over 50% in size
Pf growth 48h = P. falciparum growth inhibition at 48 hours (one generation). P. falciparum luciferase growth in erythrocytes, 48 h. Potency, µM (top dose mostly 28.7 µM), for inactives: at the top dose activity change, negative = inhibition, usual class: inhibitors. 5.9% of 310,000 active. AID 504832; also: potency is read from the fitted curve at half-maximal effect
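Cell-based growth assay: transgenic P. falciparum expressing firefly luciferase, cultured in red cells within RPMI 1640 containing 0.5% w/v Albumax, 24 mM bicarbonate and gentamycin. A drop in luciferase activity indicates inhibition.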
HCV inh = inhibitors of hepatitis C virus infection. Potency, µM (doses to about 41.8 µM), without a hit: top-dose activity change, negative = inhibition, hits mostly inhibitors. 3.4% of 340,000 active. Huh7.5.1 HCVcc-Cre infection, luciferase reporter, 44 h; also: potency is read from the fitted curve at half-maximal effect
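Luciferase read-out (15 sec integration) after a 15 min room-temperature substrate step quantifies HCVcc-Cre infection. Cells, 1,000 per well, had compound added 4 h post-plating, then virus at ~0.5 moi, and were cultured 44 h.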
Marburg entry inh = inhibitors of Marburg virus binding or cell entry | Potency, µM (titrated, usually from 37.8 µM), for the others: top-dose activity change, negative = inhibition, most hits filed as inhibitors | 1.8% of 300,000 active | Marburg virus pseudotyped entry inhibition, cell reporter; calls by dose curve; tested in HEK293 cells; also: potency is read from the fitted curve at half-maximal effect
Pf growth 96h = inhibits malaria parasite growth, 96 h | Potency, µM (doses to about 28.7 µM), for the others: at the top dose activity change, negative = inhibition, usual class: inhibitors | 6.9% of 320,000 active | P. falciparum luciferase reporter growth, 96 h; also: potency is read from the fitted curve at half-maximal effect
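Two-generation exposure (96 h) targets delayed-death phenotype. Reporter parasites carrying integrated firefly luciferase, in red cells at 2% hematocrit and 0.05% parasitemia final, kept at 37 C, 5% CO2; luminescence loss indicates inhibition.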
HCMV inh = human cytomegalovirus inhibition. HFF cells, HCMV-luciferase reporter, 72 h; hits give low values. activity change, negative = inhibition, % at 57.5 µM. 4.5% of 410,000 active. AID 1259415; in the data active = activity change below about -60%; inconclusive = no clear call, values can overlap the other calls; inactive = above about -39%
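Cell-based, HFFs, 1000 cells/well, 16 h 37C; cpds in DMSO + HCMV-luc, MOI 1 PFU/cell; 72 h 37C; OneGlo luminescence after 5 min RT; norm. to buffer vs Salinomycin 10uM.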
Starred values were filed as active, the others as inactive; ! = a repeat was not active; [ ] = another dose, or the depositor's remark. Most compounds without a hit are left out; they make up all but 14% or so of the library. Unless noted, calls follow the shape of the dose curve; as a rule, active = well fitted inhibition curve with a large enough effect; inconclusive = small, poorly fitted or top-dose-only effect, or another doubt; inactive = no such curve, though single readings can be large or run the other way. % is scaled to controls: 0 for no effect and ±100 for the full control effect.

O=C(c1cc(-c2ccc(Cl)cc2Cl)on1)N1CCCCCC1 was read as LASV entry inh inconclusive, Pf growth 48h 123.0%, HCV inh 6.1%, Marburg entry inh inconclusive, Pf growth 96h 54.9% and HCMV inh 60.0.
`COCCn1c(SCC(=O)Nc2cc(C)on2)nnc1-c1c[nH]c2ccccc12` gave HCV inh -7.1%, Pf growth 96h inconclusive and HCMV inh -1.6.
For Oc1ccc2c3c1OC1c4[nH]c5ccccc5c4C[C@@]4(O)C(C2)N(CC2CC2)CC[C@]314 (stereo partly drawn) the results were HCV inh inconclusive and HCMV inh 42.1.
For CN1CCc2cc(O)cc3c2[C@H]1Cc1ccc(O)c(O)c1-3 the results were LASV entry inh inconclusive, HCV inh 26.9%, Marburg entry inh inconclusive and HCMV inh inconclusive.
CCOC(=O)c1ccc(NC(=O)CCCn2c(=O)c3cccn3c3cccnc32)cc1 was read as LASV entry inh -29.2%[46.1 µM] and HCMV inh -20.8.
For COc1ccc(Oc2nc(-c3ccccc3)ncc2S(=O)(=O)c2ccccc2)cc1 the results were LASV entry inh 0.4%, Pf growth 48h 14.7µM*, HCV inh inconclusive, Marburg entry inh 0.2%[46.1 µM], Pf growth 96h inconclusive and HCMV inh -35.1.
CCn1c(SCC(=O)N2CCC(C)CC2)nc2c(c1=O)SC(C)C2 (stereo not drawn) was read as Pf growth 48h inconclusive, HCV inh -5.1%, Pf growth 96h 6.57µM* and HCMV inh -13.9.
`Cc1ccc(CNC(=O)CCS(=O)(=O)c2ccc(Br)cc2)cc1` gave LASV entry inh 10.9%[46.1 µM], Pf growth 48h -11.1%, HCV inh 18.8%, Marburg entry inh -4.6%[46.1 µM], Pf growth 96h inconclusive and HCMV inh -29.3.
C[C@@H]1C=CCC(=O)N[C@@H](c2ccc3ccccc3c2)[C@H](C)C=CCC(=O)N[C@@H]1c1ccc2ccccc2c1 was read as Marburg entry inh 2.66µM*.
COc1ccc(OC)c(C(=O)N/N=C/c2ccccn2)c1 was read as Pf growth 48h 78.7%, HCV inh 8.8%, Pf growth 96h 8.8% and HCMV inh 19.2.
`CN(C)S(=O)(=O)Oc1ccsc1C(=O)Nc1cccc(Cl)c1` gave LASV entry inh 5.7%, Pf growth 48h 1.65µM*, HCV inh inconclusive, Marburg entry inh -11.3%, Pf growth 96h inconclusive and HCMV inh -9.3.
For O=C(NCc1ccco1)c1ccccc1NS(=O)(=O)c1cccs1 the results were LASV entry inh 12.0%, Pf growth 48h 7.5%, HCV inh 14.7%, Marburg entry inh 12.1%, Pf growth 96h inconclusive and HCMV inh 4.8.
COc1ccc(CCNC(=O)CN2C(=O)COc3ccc(S(=O)(=O)N4CCCCCC4)cc32)cc1OC was read as LASV entry inh inconclusive, Marburg entry inh -12.7%[46.1 µM] and HCMV inh -9.6.
For O=C1NC[C@@H](CCCCN2C[C@H](Cc3ccc(O)cc3)N(CCC3CCCCC3)C(=O)C2=O)N(CCC2CCCCC2)C1=O the results were HCMV inh -1.8.
COc1cc(CNC(=O)CSCc2nc3cccnc3n2C2CCCCC2)cc(OC)c1OC was read as LASV entry inh -23.8%[46.1 µM] and HCMV inh 10.4.
Screening COc1ccc(OC)c(CCNC(=O)c2c(C)nn(-c3ccc(F)cc3)c2-n2cccc2)c1 returned LASV entry inh inconclusive and HCMV inh -32.8.
Screening O=C(O)c1cc2ccccc2c(N=Nc2cccnc2)c1O returned Pf growth 48h -11.7%, HCV inh inconclusive, Marburg entry inh -1.0%[46.1 µM] and Pf growth 96h 2.94µM*.
c1ccc(COc2ccc(-c3cc4nc(NCc5ccc6c(c5)OCO6)ccn4n3)cc2)cc1 was read as HCMV inh -64.1*.
`CN1CCN(NC(=O)CN(C)S(=O)(=O)c2cc(Cl)ccc2Cl)CC1` gave LASV entry inh 7.8%, Pf growth 48h -11.0%, HCV inh 9.1%, Marburg entry inh 11.7%[46.1 µM], Pf growth 96h 11.7µM* and HCMV inh -29.1.
`COc1cccc(N2CCN(c3ccc4nnc(CCC(=O)Nc5cccc(C(C)=O)c5)n4n3)CC2)c1` gave Pf growth 48h 15.7%, HCV inh 14.3%, Pf growth 96h -10.9% and HCMV inh -26.6.
For COc1ccc(-c2sc3ccc(N4CCOCC4)cc3c2C#CC(C)(C)O)cc1 the results were Pf growth 48h inconclusive, HCV inh inconclusive, Pf growth 96h 2.62µM* and HCMV inh -32.1.
For Cc1c(Cl)cccc1NC(=O)C1Cc2ccccc2CN1C(=O)c1ccccc1 (stereo not drawn) the results were LASV entry inh 8.8%, Pf growth 48h -11.6%, HCV inh -8.4%, Marburg entry inh inconclusive, Pf growth 96h 9.28µM* and HCMV inh 43.2.
For Cc1cc(N2CCN(C)CC2)nc2ccc(NC(=O)Nc3ccccc3Br)cc12 the results were LASV entry inh inconclusive and HCMV inh -94.7*.
Screening Cc1ccc(CNC(=O)CSc2nc(=O)[nH]c3c2CCCC3)cc1 returned LASV entry inh 13.8%[46.1 µM] and HCMV inh 13.3.
Screening COc1ccc(F)cc1C(=O)C1CCCN(Cc2cccn2-c2ccccn2)C1 (stereo not drawn) returned LASV entry inh 10µM*, Pf growth 48h 10.4µM*, HCV inh inconclusive, Marburg entry inh inconclusive, Pf growth 96h 3.29µM* and HCMV inh inconclusive.
CCOc1ccc2[nH]cc(-c3csc(N)n3)c2c1 was read as Pf growth 48h 11.7µM*, HCV inh -19.8%, Pf growth 96h inconclusive and HCMV inh -10.3.
For COC(=O)c1c(-c2ccc(SC)cc2)sc2ccccc12 the results were Pf growth 48h inconclusive, HCV inh 2.7%, Pf growth 96h 5.86µM* and HCMV inh 2.5.
Screening CCCCCCCCCCCCN1C/C(=C\C(=O)OCC)c2ccccc2S1(=O)=O returned Pf growth 48h inconclusive, HCV inh 11.3%, Pf growth 96h inconclusive and HCMV inh -6.2.
`CC(C)c1ccc(N(C(=O)c2snc(C(N)=O)c2N)C(C(=O)NCC2CCCO2)c2ccc(N(C)C)cc2)cc1` (stereo not drawn) gave LASV entry inh inconclusive, Pf growth 48h inconclusive, HCV inh inconclusive, Marburg entry inh inconclusive, Pf growth 96h 9.7% and HCMV inh -85.8*.
For COc1ccc(-c2cc(C(=O)N3CCN(S(=O)(=O)c4ccccc4)CC3)[nH]n2)cc1 the results were Pf growth 48h inconclusive, HCV inh -19.9%, Pf growth 96h 55.3% and HCMV inh inconclusive.
